# Measured values from PubChem BioAssay AID463173 (ICCB-Longwood Screening Facility, Harvard Medical School, 2010).
# In all, about 52,000 compounds went through this assay and about 4,300 (8.3%) were called active. Cut-off read from the data, not from the text of the source: active = survival mostly below about 52% (no sharp cut-off); inactive = mostly above about 56%. The entries come from a sample that favours actives as a whole.
# Tested on: DeltatarO mutant
# Assay: growth inhibition of S. aureus wild type versus tarO mutant, primary screen, teichoic acid synthesis inhibitors, RN4220, OD600 (AID 463173)
# Conditions: OD600, 18 h, stronger effect = lower value, screened at 18.75 µg/mL (by protocol)
row,Compound,survival
1,N#C/C(=C\c1cn(CC(=O)N2CCCC2)c2ccccc12)C(=O)NCc1ccc2c(c1)OCO2,66% (inactive)
2,CCCN1C(=O)c2ccccc2NC1c1cc(OC)c(OC)c(OC)c1 (centres undefined),96% (inactive)
3,CCOc1ccc(C2C(C(=O)Nc3ccc(C)cc3C)=C(C)Nc3c(C(=O)Nc4ccc(C)cc4)cnn32)cc1OC (centres undefined),94% (inactive)
4,Cc1nnc(NC(=O)c2nc(SC(C)C)ncc2Cl)s1,72% (inactive)
5,CCOC(=O)c1c(-c2ccccc2)oc2ccc(NS(=O)(=O)c3ccc(OC)cc3)cc12,60% (inactive)
6,O=C(Cn1c(=O)ccc2cc(S(=O)(=O)N3CCCC3)ccc21)Nc1ccccc1,57% (inactive)
7,N#Cc1c(NC(=O)c2ccccc2)oc(-c2ccccc2)c1-c1ccccc1,56% (inactive)
8,COc1ccc(N2CC(C(=O)NCc3nnnn3-c3ccc(C)c(C)c3)CC2=O)cc1 (centres undefined),69% (inactive)
9,CCc1ccc(Nc2nc3ccccc3c3nnc(C)n23)cc1,92% (inactive)
10,COc1ccccc1CNC(=O)C1CCCN(c2nc3ccccc3n3cccc23)C1 (centres undefined),53% (inactive)
11,O=C(CNCC1CCCCC1)Nc1cccc(F)c1,88% (inactive)
12,CC1CCCCN1C(=O)Cn1ncc2c3ccccc3n(Cc3ccccc3F)c2c1=O (centres undefined),32% (active)
13,CCN1C(=O)C(Cc2nc3ccccc3c(=O)n2-c2cccc(C)c2)c2ccccc21 (centres undefined),50% (inactive)
14,COc1ccc(-c2nc3scc(CCNC(=O)Cc4ccc(F)cc4)n3n2)cc1,95% (inactive)
15,COc1ccc(NC(=O)c2c(NCc3cccc(F)c3)sc3c2CCCC3)c(OC)c1,69% (inactive)
16,CCOc1ccccc1CN(CCc1ccc2c(c1)OCO2)Cc1cccc(OC)c1OC,34% (active)
17,Nc1c(C(=O)Nc2cccc(F)c2)sc2nc(-c3cccs3)ccc12,69% (inactive)
18,CCCCCCOc1ccc(/C=C/C(=O)Nc2sc3c(c2C(=O)OC)CCC3)cc1OC,69% (inactive)
19,COc1ccc(CCNC(=O)c2ccc(Cn3c(=O)c4cccn4c4cccnc43)cc2)cc1OC,48% (active)
20,Cc1ccccc1NC(=O)C(=O)NCC1(c2ccccc2)CCCC1,73% (inactive)
21,O=C(Nc1ccccc1C(F)(F)F)C1(S(=O)(=O)c2ccc(Cl)cc2)CC1,84% (active)
22,CCOc1cc(C2C(C(=O)Nc3ccccc3)=C(C)Nc3ncnn32)cc(Br)c1O (centres undefined),102% (inactive)
23,Cc1cc(C)c(NC(=O)Nc2ccc3snnc3c2)c(C)c1,118% (inactive)

row,Compound,survival
1,CCOc1ccc(CNC(=O)c2ccc(NC(=O)c3nsc4ccccc34)cc2)cc1,79% (inactive)
2,Cc1cccc(NC(=O)c2cc3c(C)nn(-c4ccccc4)c3s2)c1,6% (active)
3,Cc1ccc(-c2nc3ncccc3o2)cc1NC(=O)COc1ccc(C(C)C)cc1,6% (active)
4,CCCCC(=O)Nc1ccc(C(=O)OCc2cc(=O)n3ccsc3n2)cc1,75% (inactive)
5,CCOc1ccc(-c2cc(NC(=O)Nc3ccccc3C(F)(F)F)c(C(=O)OC)s2)cc1,60% (inactive)
6,COc1ccc(NC(=O)CSc2nnc(NC(=O)Nc3ccccc3)s2)cc1OC,86% (inactive)
7,CCn1c(CNC(=O)c2ccc(OC)cc2)nnc1SCC(=O)Nc1cc(C)ccc1C,112% (inactive)
8,Cc1cccc(NS(=O)(=O)c2ccc3c(c2)CCCN3C(=O)C2CCC2)c1C,107% (inactive)
9,Cc1cc2oc(C(=O)Nc3cccc(-c4nc5ccccc5o4)c3)c(C)c2cc1Cl,80% (inactive)
10,COc1ccc(-c2ccc(CNCCCSc3nnnn3C)o2)cc1Cl,79% (inactive)
11,CCOc1ccccc1N(CC)C(=O)c1noc2c1COc1ccc(C)cc1-2,67% (inactive)
12,Cc1cccc(OCCn2c(-c3ccc(Cl)cc3)nc3ccccc3c2=O)c1C,77% (inactive)
13,Cc1ccc(NC(=O)CSc2nncn3c2cc2sccc23)cc1F,61% (inactive)
14,CCOc1ccccc1CNC(=O)Cn1nc(C)c2nn(-c3ccc(Cl)cc3)c(C)c2c1=O,101% (inactive)
15,COc1ccc2oc(=O)c(C(=O)NCCc3c(C)[nH]c4c(Cl)cccc34)cc2c1,62% (inactive)
16,CCOC(=O)c1noc2ncn(CC(=O)Nc3ccccc3OC)c(=O)c12,118% (inactive)
17,CCC1SC(NC(=O)COc2ccc(OC)cc2)=NC1=O (centres undefined),104% (inactive)
18,CCOC(=O)c1cnc2c(ccc3ccccc32)c1Nc1ccccc1OCC,126% (inactive)
19,Cc1cc(C)cc(NC(=O)c2sc3nc4n(c(=O)c3c2C)N=C(c2ccccc2)CS4)c1,69% (inactive)
20,O=C(CCn1c(=O)c2cccn2c2ccc(F)cc21)NCCc1ccc(Cl)cc1,50% (inactive)
21,COc1ccc(-c2cc(C(=O)Nc3ccc(C#N)cc3)no2)cc1,46% (inactive)
22,O=C(Nc1cccnc1)Nc1c[nH]c2c(Cl)cccc2c1=O,89% (inactive)
23,COc1cc(-c2nc(-c3ccccc3)c(-c3ccc(Br)cc3)[nH]2)cc(OC)c1O,0% (active)

row,Compound,survival
1,COc1ccc(Cn2ccc3nc(C)c(C(=O)Nc4cccc(SC)c4)cc3c2=O)cc1,95% (inactive)
2,Cc1cc(=O)n(CC(=O)Nc2cccc([N+](=O)[O-])c2)c(-n2nc(C)cc2C)n1,95% (inactive)
3,CCCC1CC(C)(c2csc(NCC)n2)OC1=O (centres undefined),71% (active)
4,CCN(CC)C(=O)C1CCN(Cc2ccccc2F)CC1,99% (inactive)
5,Cc1cccc(N2CCN(C(=O)c3nn(C)c4c3CS(=O)(=O)c3ccccc3-4)CC2C)c1 (centres undefined),71% (inactive)
6,CCc1ccc(NC(=O)c2cccc(N3CCCS3(=O)=O)c2)cc1,81% (inactive)
7,COc1cccc(-c2cn3c(n2)sc2cc(C(=O)NCc4ccccc4F)ccc23)c1,60% (inactive)
8,Cc1ccc2c(=O)cc(C(=O)Nc3sc4c(c3C(=O)NCc3ccccc3)CCCC4)oc2c1C,89% (inactive)
9,COc1ccc(-c2cc(C(=O)Oc3cccc(C)c3)c3cc(C)ccc3n2)cc1,13% (active)
10,CC1CCN(S(=O)(=O)c2ccc3c(ccn3CC(=O)NCc3ccccc3F)c2)CC1,54% (inactive)
11,CC(=O)c1cccc(NC(=O)C(Cc2ccccc2)NS(=O)(=O)c2ccc(Br)s2)c1 (centres undefined),116% (inactive)
12,COc1ccc(CN(Cc2ccco2)C(=O)c2ccccc2F)cc1,74% (inactive)
13,COc1ccc(-c2nc3c(c(SCC(=O)N4CCCCC4)n2)Cc2cc(C)ccc2O3)cc1,84% (inactive)
14,O=[N+]([O-])c1cc(-c2nc(-c3ccccc3)no2)ccc1N1CCN(c2ccccc2)CC1,77% (inactive)
15,CCN(CCCNC(=O)c1cc2c(=O)[nH]c3ccc(C)cc3c2s1)c1ccc(C)cc1,68% (inactive)
16,Cn1nnnc1SCCNCc1ccccc1OCc1ccc(Cl)cc1Cl,63% (inactive)
17,CC(=O)Nc1ccc(S(=O)(=O)N2CCC(N3CCN(Cc4ccc(C)cc4)C(=O)C3=O)CC2)cc1,83% (inactive)
18,CCOC(=O)c1cnc2ccc(Cl)cc2c1Nc1ccc(N2CCOCC2)cc1,0% (active)
19,COc1ccc(N(C(=O)c2ccc(C)cc2)S(=O)(=O)c2ccc(Cl)cc2)cc1,76% (inactive)
20,CCc1ccccc1NC(=O)c1cc2nc(-c3ccc(OC)c(OC)c3)cc(C(F)(F)F)n2n1,52% (active)
21,Cc1ccc(NC(=O)c2nc(S(C)(=O)=O)ncc2N(Cc2ccccc2)Cc2ccco2)c(C)c1,53% (inactive)
22,O=C(CSc1nnc(-c2ccc([N+](=O)[O-])cc2)o1)Nc1ccccc1,81% (inactive)
23,CC(C)(C)n1cnc2cc(NCc3ccccc3Cl)ccc21,7% (active)

row,Compound,survival
1,Cc1ccc(-c2cn3c(n2)sc2cc(C(=O)NCCCc4ccccc4)ccc23)c(C)c1,48% (inactive)
2,CCc1ccc(S(=O)(=O)NCCc2csc3nc(-c4ccccc4)nn23)s1,109% (inactive)
3,O=C(CSc1nnc(NC(=O)NC2CCCCC2)s1)Nc1ccccc1F,79% (inactive)
4,CCCCN1CC(c2nc3ccccc3n2CCCCOc2ccccc2C)CC1=O (centres undefined),34% (active)
5,COc1cccc(NC(=O)CSc2nnc(COc3ccc(Cl)cc3)o2)c1,57% (active)
6,O=C1CN(C(=O)Nc2ccccc2Cl)C(c2ccccc2)c2c(sc3c2CCCC3)N1 (centres undefined),73% (inactive)
7,Cc1ccccc1CSc1nc2cc(C(=O)NC3CCCC3)ccc2c(=O)n1Cc1ccccc1,107% (inactive)
8,NNc1nc2ccccc2c(=O)n1Cc1ccccc1,100% (inactive)
9,CCOc1ccccc1NC(=O)c1c(NC(=O)c2ccccc2C)sc2c1CCC(C)C2 (centres undefined),65% (inactive)
10,CC(C)OCCCN(Cc1ccco1)C(=O)c1cc2c(s1)-c1ccccc1OC2,-5% (active)
11,Cc1ccc(Nc2c3c(nc4nncn24)CCC3)cc1C,55% (inactive)
12,CCOC(=O)c1ccc(NC(=O)CSc2c(C(C)C)cnc3c2c(=O)n(C)c(=O)n3C)cc1,107% (inactive)
13,CCc1ccc(NC(=O)Cn2c(=O)n(CCCC(=O)NCc3ccc4c(c3)OCO4)c(=O)c3ccccc32)cc1,93% (active)
14,C/C=C(\C)C(=O)OC1c2c(ccc3ccc(=O)oc23)OC(C)(C)C1OC(C)=O (centres undefined),60% (inactive)
15,Cc1c(C(=O)N2CCC(c3nc4ccccc4s3)CC2)oc2cc(Br)ccc12,107% (inactive)
16,CCN1C(=O)c2ccccc2Sc2ccc(NC(=O)Nc3cc(C)cc(C)c3)cc21,67% (inactive)
17,CN1C(=O)CC(NCCc2ccc(S(N)(=O)=O)cc2)C1=O (centres undefined),72% (inactive)
18,Cc1ccc(NC(=O)CCN2CCN(CCO)CC2)cc1C,54% (inactive)
19,CCOC(=O)c1c(Oc2ccc(C(=O)OC)cc2)nnc(-c2ccccc2)c1-c1ccccc1,74% (inactive)
20,CCc1ccccc1Nc1nc2cc(Cl)c(Cl)cc2nc1-n1nc(C)cc1C,89% (inactive)
